# Measurements reported in PMC7862700, “An all-to-all approach to the identification of sequence-specific readers for epigenetic DNA modifications on cytosine”.
# Key:
# Experiment in all cases: DAPPL (digital affinity profiling via proximity ligation, sequencing); 10 mM Tris-HCl pH 7.5, 50 mM NaCl, 1 mM DTT, 4% glycerol, room temperature, 30 min; GST-TFs on glutathione beads, 16-mer random dsDNA library, 0.1% formaldehyde crosslink after washing; high values mean tight binding
# FEV = molecular target: T1, FEV (Homo sapiens, UniProt Q99581 1-238); settings: protein: recombinant; tags: N-terminal GST; dsDNA, one strand shown
# T1 sequence: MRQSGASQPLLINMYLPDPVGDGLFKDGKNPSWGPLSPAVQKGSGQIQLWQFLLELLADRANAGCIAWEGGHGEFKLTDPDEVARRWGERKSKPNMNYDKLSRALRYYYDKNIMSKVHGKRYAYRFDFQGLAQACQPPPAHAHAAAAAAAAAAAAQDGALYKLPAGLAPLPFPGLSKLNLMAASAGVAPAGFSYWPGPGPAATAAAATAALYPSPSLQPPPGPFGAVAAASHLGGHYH
# Summary of the method: (§1)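 After expression in yeast as GST fusions, human transcription factors were bound to glutathione beads, DNA-barcoded and mixed with a tag-only sample. The pools were incubated with 200 nmole of a 16-mer random double-stranded DNA library in Tris/NaCl/DTT/glycerol buffer (30 min, room temperature), washed and crosslinked with 0.1% formaldehyde. Proximity ligation with BsaI/T4 ligase ran for 1 h at 37 °C, before PCR amplification and sequencing on an Illumina NextSeq500. Binding signal is a hexamer's read frequency for a factor divided by its frequency for the tag-only sample.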
# ETV5 = ETV5 (Homo sapiens, UniProt P41161 1-510); settings: protein: recombinant; tags: N-terminal GST; dsDNA, one strand shown
# Chain of ETV5 (P41161 whole entry): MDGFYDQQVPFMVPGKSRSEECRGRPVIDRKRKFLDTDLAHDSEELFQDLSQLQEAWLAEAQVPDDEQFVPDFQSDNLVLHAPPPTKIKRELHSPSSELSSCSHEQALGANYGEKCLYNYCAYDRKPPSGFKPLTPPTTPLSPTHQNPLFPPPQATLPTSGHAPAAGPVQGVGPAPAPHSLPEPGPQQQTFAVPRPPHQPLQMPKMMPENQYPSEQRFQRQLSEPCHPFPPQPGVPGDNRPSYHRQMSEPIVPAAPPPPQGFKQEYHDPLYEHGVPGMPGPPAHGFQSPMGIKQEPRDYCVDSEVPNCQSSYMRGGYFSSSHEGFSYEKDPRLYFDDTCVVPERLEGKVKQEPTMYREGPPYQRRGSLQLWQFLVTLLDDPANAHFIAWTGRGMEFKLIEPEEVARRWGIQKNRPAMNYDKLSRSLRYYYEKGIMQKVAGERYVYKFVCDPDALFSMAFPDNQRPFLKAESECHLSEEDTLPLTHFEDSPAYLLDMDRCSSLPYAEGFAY
# Summary of the method: as §1
# HSF1 = HSF1 (Homo sapiens, UniProt Q00613 1-529); settings: protein: recombinant; tags: N-terminal GST; chain copies: 3; dsDNA, one strand shown
# Chain of HSF1 (Q00613 whole entry): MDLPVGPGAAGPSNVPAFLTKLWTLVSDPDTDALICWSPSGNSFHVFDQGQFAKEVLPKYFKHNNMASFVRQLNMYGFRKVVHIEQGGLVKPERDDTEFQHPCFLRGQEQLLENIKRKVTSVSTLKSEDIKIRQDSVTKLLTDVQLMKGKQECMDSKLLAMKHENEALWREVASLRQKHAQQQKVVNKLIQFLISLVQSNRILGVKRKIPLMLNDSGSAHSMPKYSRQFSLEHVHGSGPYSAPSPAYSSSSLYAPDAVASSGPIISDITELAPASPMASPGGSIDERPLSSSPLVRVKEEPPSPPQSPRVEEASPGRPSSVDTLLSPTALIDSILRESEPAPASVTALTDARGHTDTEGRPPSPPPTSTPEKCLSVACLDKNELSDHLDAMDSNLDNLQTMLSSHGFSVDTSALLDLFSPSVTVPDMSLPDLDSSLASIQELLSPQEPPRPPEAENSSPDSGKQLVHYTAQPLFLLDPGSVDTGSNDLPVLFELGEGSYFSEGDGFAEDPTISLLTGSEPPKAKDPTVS
# Summary of the method: as §1
# SPIC = molecular target: T2, SPIC (Homo sapiens, UniProt Q8N5J4 1-248); settings: protein: recombinant; tags: N-terminal GST; dsDNA, one strand shown
# T2 sequence: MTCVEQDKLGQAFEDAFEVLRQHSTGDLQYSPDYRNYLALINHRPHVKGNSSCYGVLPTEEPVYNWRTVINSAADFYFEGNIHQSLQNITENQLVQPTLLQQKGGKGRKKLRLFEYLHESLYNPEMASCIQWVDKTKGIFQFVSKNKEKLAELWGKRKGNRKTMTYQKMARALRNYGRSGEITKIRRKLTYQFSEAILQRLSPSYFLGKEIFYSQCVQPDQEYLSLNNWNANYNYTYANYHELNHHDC
# Summary of the method: as §1
# ELF4 = ELF4 (Homo sapiens, UniProt Q99607 1-663); settings: protein: recombinant; tags: N-terminal GST; dsDNA, one strand shown
# Chain of ELF4 (Q99607 whole entry): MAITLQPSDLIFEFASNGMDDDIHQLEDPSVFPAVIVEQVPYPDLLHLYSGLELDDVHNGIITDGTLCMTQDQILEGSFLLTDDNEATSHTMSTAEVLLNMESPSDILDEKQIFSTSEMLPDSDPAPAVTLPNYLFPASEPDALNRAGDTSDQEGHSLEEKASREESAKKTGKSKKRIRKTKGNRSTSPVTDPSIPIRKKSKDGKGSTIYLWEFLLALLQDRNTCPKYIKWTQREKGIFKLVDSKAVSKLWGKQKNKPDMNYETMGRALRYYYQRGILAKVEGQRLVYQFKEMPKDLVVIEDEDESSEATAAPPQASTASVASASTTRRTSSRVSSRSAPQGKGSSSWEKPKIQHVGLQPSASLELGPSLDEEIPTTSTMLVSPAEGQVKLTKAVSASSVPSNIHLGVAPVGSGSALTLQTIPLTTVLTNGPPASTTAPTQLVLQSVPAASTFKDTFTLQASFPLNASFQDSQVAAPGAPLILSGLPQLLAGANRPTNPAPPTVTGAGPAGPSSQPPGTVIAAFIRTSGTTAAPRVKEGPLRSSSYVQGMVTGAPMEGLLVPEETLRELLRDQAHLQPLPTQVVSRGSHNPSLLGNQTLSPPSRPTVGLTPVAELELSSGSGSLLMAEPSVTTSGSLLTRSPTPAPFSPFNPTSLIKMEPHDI
# Summary of the method: as §1
# ELK4 = molecular target: T3, ELK4 (Homo sapiens, UniProt P28324-2 1-405); settings: protein: recombinant; tags: N-terminal GST; dsDNA, one strand shown
# T3 sequence: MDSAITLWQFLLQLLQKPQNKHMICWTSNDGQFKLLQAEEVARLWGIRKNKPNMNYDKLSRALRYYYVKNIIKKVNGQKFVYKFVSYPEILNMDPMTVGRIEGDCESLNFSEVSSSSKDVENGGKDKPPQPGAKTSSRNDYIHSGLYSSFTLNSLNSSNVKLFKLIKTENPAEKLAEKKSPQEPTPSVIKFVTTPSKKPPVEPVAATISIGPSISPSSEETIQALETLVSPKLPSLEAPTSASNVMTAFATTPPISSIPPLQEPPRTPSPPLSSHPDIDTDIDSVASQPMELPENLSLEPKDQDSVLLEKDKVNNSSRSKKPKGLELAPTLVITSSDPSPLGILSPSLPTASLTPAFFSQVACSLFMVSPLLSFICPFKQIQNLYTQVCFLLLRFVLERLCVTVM
# Summary of the method: as §1
# ETV2 = molecular target: T4, ETV2 (Homo sapiens, UniProt O00321 1-342); settings: protein: recombinant; tags: N-terminal GST; dsDNA, one strand shown
# T4 sequence: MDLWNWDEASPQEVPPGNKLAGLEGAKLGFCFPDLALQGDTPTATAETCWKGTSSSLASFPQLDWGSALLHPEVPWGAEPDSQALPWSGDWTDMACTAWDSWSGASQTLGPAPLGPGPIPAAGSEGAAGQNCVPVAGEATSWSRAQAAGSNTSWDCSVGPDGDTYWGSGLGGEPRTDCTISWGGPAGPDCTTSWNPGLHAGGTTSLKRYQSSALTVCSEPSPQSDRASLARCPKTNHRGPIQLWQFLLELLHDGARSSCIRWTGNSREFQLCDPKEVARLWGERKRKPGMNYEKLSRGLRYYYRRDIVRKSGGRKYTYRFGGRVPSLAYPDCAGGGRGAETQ
# Summary of the method: as §1
# ELF3 = molecular target: T5, ELF3 (Homo sapiens, UniProt P78545 1-371); settings: protein: recombinant; tags: N-terminal GST; dsDNA, one strand shown
# T5 sequence: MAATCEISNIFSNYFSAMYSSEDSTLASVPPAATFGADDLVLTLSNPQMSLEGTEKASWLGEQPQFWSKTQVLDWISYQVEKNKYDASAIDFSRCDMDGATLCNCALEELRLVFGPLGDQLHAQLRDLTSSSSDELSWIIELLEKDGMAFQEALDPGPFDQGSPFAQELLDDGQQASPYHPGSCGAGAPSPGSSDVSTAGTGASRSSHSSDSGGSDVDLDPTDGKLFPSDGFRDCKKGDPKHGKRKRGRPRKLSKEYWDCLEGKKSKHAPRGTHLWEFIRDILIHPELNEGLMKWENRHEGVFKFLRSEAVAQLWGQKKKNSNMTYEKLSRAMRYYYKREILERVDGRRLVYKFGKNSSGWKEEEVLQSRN
# Summary of the method: as §1
# CRX = CRX (Homo sapiens, UniProt O43186 1-299); settings: protein: recombinant; tags: N-terminal GST; dsDNA, one strand shown
# Chain of CRX (O43186 whole entry): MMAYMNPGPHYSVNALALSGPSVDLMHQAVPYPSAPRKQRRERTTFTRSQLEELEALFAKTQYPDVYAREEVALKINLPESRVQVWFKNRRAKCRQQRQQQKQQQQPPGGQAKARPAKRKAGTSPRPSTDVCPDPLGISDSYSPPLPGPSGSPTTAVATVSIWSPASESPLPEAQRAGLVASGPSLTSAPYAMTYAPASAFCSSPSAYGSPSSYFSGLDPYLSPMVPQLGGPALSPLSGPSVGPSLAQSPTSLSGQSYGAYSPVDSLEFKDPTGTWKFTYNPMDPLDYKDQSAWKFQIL
# Summary of the method: as §1
# ETV1 = ETV1 (Homo sapiens, UniProt P50549 1-477); settings: protein: recombinant; tags: N-terminal GST; dsDNA, one strand shown
# Chain of ETV1 (P50549 whole entry): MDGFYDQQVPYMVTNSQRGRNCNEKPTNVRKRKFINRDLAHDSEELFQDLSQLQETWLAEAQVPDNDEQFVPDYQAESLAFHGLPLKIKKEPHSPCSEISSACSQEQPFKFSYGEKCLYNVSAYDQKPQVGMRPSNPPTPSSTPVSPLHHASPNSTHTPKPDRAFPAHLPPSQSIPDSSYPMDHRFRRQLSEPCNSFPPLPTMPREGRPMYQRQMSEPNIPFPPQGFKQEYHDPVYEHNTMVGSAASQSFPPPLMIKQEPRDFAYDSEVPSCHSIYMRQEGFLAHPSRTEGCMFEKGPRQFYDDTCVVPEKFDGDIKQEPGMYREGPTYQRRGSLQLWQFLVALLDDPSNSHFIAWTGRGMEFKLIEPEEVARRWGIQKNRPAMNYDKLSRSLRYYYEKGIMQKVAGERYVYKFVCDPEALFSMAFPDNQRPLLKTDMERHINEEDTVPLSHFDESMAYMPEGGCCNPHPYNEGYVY
# Summary of the method: as §1
# ERF = molecular target: T6, ERF (Homo sapiens, UniProt P50548 1-548); settings: protein: recombinant; tags: N-terminal GST; dsDNA, one strand shown
# T6 sequence: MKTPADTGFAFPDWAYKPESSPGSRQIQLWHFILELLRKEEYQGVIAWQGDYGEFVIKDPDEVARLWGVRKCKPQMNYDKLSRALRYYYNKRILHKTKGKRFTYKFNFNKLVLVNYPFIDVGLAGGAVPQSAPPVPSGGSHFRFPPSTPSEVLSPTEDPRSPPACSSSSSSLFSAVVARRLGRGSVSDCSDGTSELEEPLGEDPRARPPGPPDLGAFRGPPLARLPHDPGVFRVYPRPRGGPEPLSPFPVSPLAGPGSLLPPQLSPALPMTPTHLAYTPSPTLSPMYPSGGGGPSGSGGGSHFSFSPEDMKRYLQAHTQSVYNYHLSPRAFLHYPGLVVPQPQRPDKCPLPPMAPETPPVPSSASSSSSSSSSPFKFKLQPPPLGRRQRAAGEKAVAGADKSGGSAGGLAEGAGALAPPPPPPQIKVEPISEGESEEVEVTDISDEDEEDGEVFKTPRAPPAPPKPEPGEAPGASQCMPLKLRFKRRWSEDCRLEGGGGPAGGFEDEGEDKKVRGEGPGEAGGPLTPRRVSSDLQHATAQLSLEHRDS
# Summary of the method: as §1
# ETV3L = molecular target: T7, ETV3L (Homo sapiens, UniProt Q6ZN32 1-361); settings: protein: recombinant; tags: N-terminal GST; dsDNA, one strand shown
# T7 sequence: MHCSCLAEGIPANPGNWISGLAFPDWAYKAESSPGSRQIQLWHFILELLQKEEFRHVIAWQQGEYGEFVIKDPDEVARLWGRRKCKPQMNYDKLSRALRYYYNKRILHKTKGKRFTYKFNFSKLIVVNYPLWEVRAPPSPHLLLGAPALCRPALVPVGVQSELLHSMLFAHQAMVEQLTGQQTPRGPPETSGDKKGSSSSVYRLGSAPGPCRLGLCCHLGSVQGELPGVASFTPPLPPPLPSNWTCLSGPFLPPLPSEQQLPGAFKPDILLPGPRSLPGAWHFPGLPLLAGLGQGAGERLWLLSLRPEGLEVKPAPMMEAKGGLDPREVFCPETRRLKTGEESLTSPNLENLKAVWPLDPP
# Summary of the method: as §1
# ETS2 = molecular target: T8, ETS2 (Homo sapiens, UniProt P15036 1-469); settings: protein: recombinant; tags: N-terminal GST; dsDNA, one strand shown
# T8 sequence: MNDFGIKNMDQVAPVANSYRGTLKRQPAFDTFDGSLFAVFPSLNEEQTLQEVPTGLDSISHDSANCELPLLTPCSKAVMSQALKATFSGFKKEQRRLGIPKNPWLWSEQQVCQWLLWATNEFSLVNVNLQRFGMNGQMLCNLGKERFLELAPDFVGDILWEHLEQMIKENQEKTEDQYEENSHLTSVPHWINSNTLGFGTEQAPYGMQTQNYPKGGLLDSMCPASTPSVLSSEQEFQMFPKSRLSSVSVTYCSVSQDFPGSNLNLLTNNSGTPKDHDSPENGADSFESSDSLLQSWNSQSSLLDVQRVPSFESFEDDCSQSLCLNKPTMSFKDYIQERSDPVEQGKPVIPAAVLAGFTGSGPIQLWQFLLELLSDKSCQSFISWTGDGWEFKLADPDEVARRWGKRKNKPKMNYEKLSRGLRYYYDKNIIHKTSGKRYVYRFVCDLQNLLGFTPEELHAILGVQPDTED
# Summary of the method: as §1
# SPDEF = molecular target: T9, SPDEF (Homo sapiens, UniProt O95238 1-335); settings: protein: recombinant; tags: N-terminal GST; dsDNA, one strand shown
# T9 sequence: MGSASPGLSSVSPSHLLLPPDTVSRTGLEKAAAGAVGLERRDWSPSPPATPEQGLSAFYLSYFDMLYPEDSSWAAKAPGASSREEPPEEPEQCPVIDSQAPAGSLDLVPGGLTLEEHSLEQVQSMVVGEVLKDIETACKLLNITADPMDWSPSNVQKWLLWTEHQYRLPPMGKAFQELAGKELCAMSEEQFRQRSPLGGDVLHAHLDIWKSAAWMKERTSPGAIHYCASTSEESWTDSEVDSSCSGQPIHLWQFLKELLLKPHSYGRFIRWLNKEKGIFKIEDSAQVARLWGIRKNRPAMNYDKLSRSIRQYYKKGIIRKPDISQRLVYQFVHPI
# Summary of the method: as §1
# ETV7 = molecular target: T10, ETV7 (Homo sapiens, UniProt Q9Y603 1-341); settings: protein: recombinant; tags: N-terminal GST; dsDNA, one strand shown
# T10 sequence: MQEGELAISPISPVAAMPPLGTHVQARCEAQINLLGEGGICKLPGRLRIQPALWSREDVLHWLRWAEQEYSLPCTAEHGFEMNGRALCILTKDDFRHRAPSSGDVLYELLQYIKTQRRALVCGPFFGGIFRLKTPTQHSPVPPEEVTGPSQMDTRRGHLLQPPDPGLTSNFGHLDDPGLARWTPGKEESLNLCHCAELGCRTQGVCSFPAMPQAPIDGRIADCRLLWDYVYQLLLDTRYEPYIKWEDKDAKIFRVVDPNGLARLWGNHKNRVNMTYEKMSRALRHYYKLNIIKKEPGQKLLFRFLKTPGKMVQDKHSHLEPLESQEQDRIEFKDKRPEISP
# Summary of the method: as §1
# ELF5 = molecular target: T11, ELF5 (Homo sapiens, UniProt Q9UKW6-2 1-255); settings: protein: recombinant; tags: N-terminal GST; dsDNA, one strand shown
# T11 sequence: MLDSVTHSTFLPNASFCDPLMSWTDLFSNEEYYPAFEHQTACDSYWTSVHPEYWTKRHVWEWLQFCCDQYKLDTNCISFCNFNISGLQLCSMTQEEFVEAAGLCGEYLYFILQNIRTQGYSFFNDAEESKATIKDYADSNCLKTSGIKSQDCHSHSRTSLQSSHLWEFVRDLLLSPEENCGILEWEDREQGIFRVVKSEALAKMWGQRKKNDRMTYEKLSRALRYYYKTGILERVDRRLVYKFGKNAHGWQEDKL
# Summary of the method: as §1
# ETV3 = molecular target: T12, ETV3 (Homo sapiens, UniProt P41162-2 1-143); settings: protein: recombinant; tags: N-terminal GST; dsDNA, one strand shown
# T12 sequence: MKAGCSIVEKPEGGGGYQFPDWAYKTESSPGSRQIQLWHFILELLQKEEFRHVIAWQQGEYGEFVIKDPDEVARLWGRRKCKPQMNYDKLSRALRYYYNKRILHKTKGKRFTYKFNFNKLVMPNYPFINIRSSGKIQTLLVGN
# Summary of the method: as §1
# ETV6 = ETV6 (Homo sapiens, UniProt P41212 1-452); settings: protein: recombinant; tags: N-terminal GST; dsDNA, one strand shown
# Chain of ETV6 (P41212 whole entry): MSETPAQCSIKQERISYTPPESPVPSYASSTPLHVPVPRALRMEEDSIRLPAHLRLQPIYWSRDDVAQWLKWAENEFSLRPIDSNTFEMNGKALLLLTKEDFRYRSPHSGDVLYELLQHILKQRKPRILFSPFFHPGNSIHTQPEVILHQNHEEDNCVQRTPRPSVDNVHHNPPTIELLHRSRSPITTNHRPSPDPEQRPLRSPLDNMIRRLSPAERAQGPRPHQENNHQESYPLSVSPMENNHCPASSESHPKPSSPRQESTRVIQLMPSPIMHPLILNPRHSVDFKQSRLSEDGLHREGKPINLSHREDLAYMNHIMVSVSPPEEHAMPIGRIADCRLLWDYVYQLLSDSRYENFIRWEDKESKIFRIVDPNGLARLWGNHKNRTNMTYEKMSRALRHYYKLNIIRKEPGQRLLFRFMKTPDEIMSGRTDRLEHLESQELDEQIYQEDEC
# Summary of the method: as §1
sequence,measurement,setting,value
ACTCTG,binding signal,FEV,"1.27 fold enrichment (6-mer frequency, TF over GST control)"
same,binding signal,ETV5,"1.27 fold enrichment (6-mer frequency, TF over GST control)"
same,binding signal,HSF1,"1.12 fold enrichment (6-mer frequency, TF over GST control)"
same,binding signal,SPIC,"1.51 fold enrichment (6-mer frequency, TF over GST control)"
same,binding signal,ELF4,"1.24 fold enrichment (6-mer frequency, TF over GST control)"
same,binding signal,ELK4,"1.23 fold enrichment (6-mer frequency, TF over GST control)"
same,binding signal,ETV2,"1.23 fold enrichment (6-mer frequency, TF over GST control)"
same,binding signal,ELF3,"1.15 fold enrichment (6-mer frequency, TF over GST control)"
same,binding signal,CRX,"1.12 fold enrichment (6-mer frequency, TF over GST control)"
same,binding signal,ETV1,"1.25 fold enrichment (6-mer frequency, TF over GST control)"
same,binding signal,ERF,"1.43 fold enrichment (6-mer frequency, TF over GST control)"
same,binding signal,ETV3L,"1.28 fold enrichment (6-mer frequency, TF over GST control)"
same,binding signal,ETS2,"1.29 fold enrichment (6-mer frequency, TF over GST control)"
same,binding signal,SPDEF,"1.16 fold enrichment (6-mer frequency, TF over GST control)"
same,binding signal,ETV7,"1.21 fold enrichment (6-mer frequency, TF over GST control)"
same,binding signal,ELF5,"1.2 fold enrichment (6-mer frequency, TF over GST control)"
same,binding signal,ETV3,"1.27 fold enrichment (6-mer frequency, TF over GST control)"
same,binding signal,ETV6,"1.23 fold enrichment (6-mer frequency, TF over GST control)"
